Assay outcomes as filed in PubChem BioAssay.
Hits are enriched below; roughly 6.2% of the tested compounds scored in any of these assays.
Gal4-VP16 FLuc – VP16 counterscreen qHTS for inhibitors of ROR gamma transcriptional activity; Drosophila S2 Gal4-VP16 UAS-luciferase, luminescence, 20 h; Potency, µM (doses to about 53.6 µM), for the others: at the top dose activity, negative = inhibition, usual class: inhibitors; actives 3.5% (n = 310,000);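 also: Gal4-VP16 expression switched on by copper sulfate through the metallothionein promoter; nearly all actives have a fitted effect of over 50% in size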
Luc counter – Counterscreen for Luciferase (Kinase-Glo TM) Inhibition; Luciferin 4-monooxygenase (Photuris pensylvanica), Q27757; Kinase-Glo luciferase, ATP luminescence, 8 min; Potency, µM (series often up to 38.3 µM), inactives show at the top dose activity change, negative = inhibition, most hits filed as inhibitors; actives 0.28% (n = 200,000); AID 1379, 2008; also: nearly all actives have a fitted effect of over 60% in size
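Recombinant Kinase-Glo luciferase, 10 uM ATP (linear range), luciferin; imidazole pH 7.2 / KCl / MgCl2 / Tween / BSA buffer; 8 min RT; luminescence.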
RORg inh – qHTS for inhibitors of ROR gamma transcriptional activity | Potency, µM (series often up to 53.6 µM), for the others: top-dose activity change, negative = inhibition, most hits filed as inhibitors | actives 5.4% (n = 310,000) | Nuclear receptor ROR-gamma (Mus musculus), P51450 | AID 2551, 2010 | Drosophila S2 Gal4-RORgamma UAS-luciferase reporter, 20 h; also: nearly all actives have a fitted effect of over 60% in size
Target sequence (P51450 whole entry, looked up, the tested form may be a part): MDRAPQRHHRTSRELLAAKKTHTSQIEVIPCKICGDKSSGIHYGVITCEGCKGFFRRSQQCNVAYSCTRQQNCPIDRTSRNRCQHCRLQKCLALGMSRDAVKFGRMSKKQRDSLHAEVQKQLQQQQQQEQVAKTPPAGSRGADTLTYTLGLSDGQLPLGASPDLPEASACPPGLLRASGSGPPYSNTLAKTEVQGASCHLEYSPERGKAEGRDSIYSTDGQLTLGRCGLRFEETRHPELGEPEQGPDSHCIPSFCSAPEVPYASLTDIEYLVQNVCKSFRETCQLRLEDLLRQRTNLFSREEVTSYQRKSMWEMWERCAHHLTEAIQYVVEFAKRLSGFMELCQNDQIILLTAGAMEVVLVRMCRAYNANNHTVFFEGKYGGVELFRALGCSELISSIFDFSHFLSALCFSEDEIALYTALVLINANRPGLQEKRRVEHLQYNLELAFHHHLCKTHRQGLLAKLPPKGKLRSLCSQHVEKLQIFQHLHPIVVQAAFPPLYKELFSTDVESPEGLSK
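Schneider cells (Drosophila), stable Gal4 DBD–ROR gamma + UAS-luc; 1 hr cmpd preincubation; Cu2+ induction 700 uM final; 20 hr ambient; luminescence.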
* marks the source's active call; other numbers are inactive results; u = inconclusive; x = no result shown; [ ] = dose if it differs, or a comment. Calls follow the shape of the dose curve; as a rule, active = well fitted curve in the direction sought with a large enough effect; inconclusive = small, poorly fitted or top-dose-only effect, or another doubt; inactive = no such curve, though single readings can be large; an effect the other way counts as inactive or inconclusive. % is scaled to controls: 0 for no effect and ±100 for the full control effect; potency is read from the fitted curve at half-maximal effect.

SMILES | Gal4-VP16 FLuc | Luc counter | RORg inh
CC(=O)c1ccc(NC(=O)CCCN2C(=O)/C(=C/C(C)=C/c3ccccc3)SC2=S)cc1 | u | 2% | 11µM*
CC(Oc1ccccc1)C(=O)Nc1nnc(S(=O)(=O)Nc2ccccc2)s1 (stereo not drawn) | -4% | x | 43%
O=S(=O)(c1ccc(S(=O)(=O)N(Cc2ccc(F)cc2)C2CCCC2)cc1)N1CCCC1 | 0% | -2% | -1%
CN(C)S(=O)(=O)c1ccc(Cl)c(C(=O)Nc2nc3ccccc3[nH]2)c1 | u | 1% | u
CCC(=O)NC(=S)Nc1c(C)cc(Br)cc1C | 7.1µM* | 5% | 3.2µM*
Nc1ccc(C(=O)N/N=C/c2cn(Cc3ccc(F)cc3)c3ccccc23)cc1 | u | x | -142%
Cc1c(Cl)cccc1N/C(SCC(=O)N1CCCCCC1)=C(/C#N)c1nc2ccccc2s1 | -23% | -3% | 8.9µM*
COc1cccc(NC(=O)c2ccc3c(c2)CCCC3)c1 | -12% | x | 0%
COc1ccc(CCNC(=S)Nc2cccc(C)c2)cc1 | 10µM* | -2% | 7.1µM*
N#CCO/N=C/C(=O)Nc1ccc(F)cc1F | 1%[10 µM] | -2% | -11%
Cc1ccccc1-c1ccnc2[nH]n(-c3ccccc3)c(=O)c12 | 3% | x | 31%
Cc1nc2ccccc2n1CC(=O)NCc1ccccc1 | 6.3µM* | -3% | -30%
CCCC(=O)N/C(N)=N/c1nc(C)c2ccccc2n1 | 21% | x | 1.1µM*
Cc1ccc(-n2nc3c(=O)n(CC(=O)NCCc4ccc(Cl)cc4)nc(C)c3c2C)cc1 | 13µM* | x | 44%
Cc1ccc(S(=O)(=O)N2CCC(C(=O)OCC(=O)N(CC(C)C)C3CCS(=O)(=O)C3)CC2)cc1C (stereo not drawn) | 3% | x | 6%
COc1ccc(CCN(C)C(=O)C2CCN(Cc3cccc(OC)c3OC)CC2)cc1OC | -1% | 3% | 15%
CC1(CCc2ccccc2)NC(=S)N(c2ccc(Cl)cc2)N1 (stereo not drawn) | u | 2% | 10µM*
COc1ccc(CNS(=O)(=O)c2ccc(C)cc2)cc1 | 3% | x | u
Cc1cc(S(=O)(=O)NCC(C)C)ccc1OCC(=O)NCc1ccco1 | 5% | 3% | 10%
CCOC(=O)c1sc(NC(=O)c2ccc(C)s2)cc1C | u | -8% | 1.3µM*
CCN(CC(=O)Nc1ccc(N2CCOCC2)cc1)Cc1nc2ccccc2c(=O)[nH]1 | 13µM* | 1% | 4µM*
Cc1cccc(/C=N/NC(=O)c2cccc(Cl)c2)n1 | 11µM* | x | 7.1µM*
CCN(CC)C(=O)Cn1c(=O)oc2ccccc21 | -1% | x | -3%
COc1ccc(C(=O)NC(=S)NCc2ccccc2)cc1 | 22µM* | -2% | 7.1µM*
O=C(/C=C/c1ccc(F)cc1)Nc1ccc(S(=O)(=O)N2CCOCC2)cc1 | 1% | x | -1%
SMILES | Gal4-VP16 FLuc | Luc counter | RORg inh
CSc1ccc(-c2sc(Nc3ccccc3)n[n+]2-c2ccccc2)cc1 | -10% | x | -6%
C/C(=N/N=C/c1ccc(N(C)C)cc1)c1ccccc1 | 17% | 8.9µM* | 1%
CCN(CCCNC(=O)Cn1ncc2c([nH]c3ccc(C)cc32)c1=O)c1ccccc1 | -11% | x | -11%
COc1cccc(C(=O)NNC(=O)C(=O)Nc2ccc(OC)cc2OC)c1 | 1% | x | 14µM*
O=C(NC(=S)Nc1ccc(CN2CCOCC2)cc1)c1cc2ccccc2o1 | -12% | 1% | 10%
CC(C)[C@H](NC(=O)[C@@H]1Cc2ccccc2CN1C(=O)OC(C)(C)C)C(=O)NCC1CCCO1 (stereo partly drawn) | 0% | x | -3%
COc1ccc(OC)c2nc3c(cc12)CCC3 | u | x | 16µM*
COc1cc2ncnc(NCc3ccccc3)c2cc1OC | -10% | -4% | -38%
O=C(Nc1ccc(Cl)cc1)[C@@H]1[C@@H]2C(=O)N(c3ccc4ccccc4c3)C(=O)[C@@H]2[C@H]2C=CC=NN21 | 5% | -3% | -15%
COc1cccc(NC(=S)NCc2ccncc2)c1 | -10% | 1% | 1%
COc1ccc(CNC(=O)C(c2ccncc2)N(C(=O)Cc2cccs2)c2ccccc2C)cc1 (stereo not drawn) | -5% | 3% | -5%
O=C(Oc1c(CN2CCOCC2)cc(Cl)c2cccnc12)c1ccccc1F | 2.2µM* | 6% | 1.1µM*
Cc1cccc(Oc2nc(-c3ccncc3)nc3ccccc23)c1 | -3% | x | -19%
CC(c1ccco1)N(C(=O)C12CC3(C)CC(C)(CC(C)(C3)C1)C2)c1ccccn1 (stereo not drawn) | 7% | 19% | -12%
O=C(CCc1ccccc1)Nc1nnc(-c2cccs2)o1 | 10µM* | 3% | 6.3µM*
COCCn1c(=O)c(-c2cccc(C#N)c2)nc2cnc(N(C)C)nc21 | -2% | x | -5%
O=C(COc1ccccc1)NNc1nc2c(F)cccc2s1 | -2% | 1% | 5µM*
CC(c1cccs1)N(C)Cc1nc(CCc2ccccc2)no1 (stereo not drawn) | 26% | -2% | 18%
Cc1cc(C(=O)N/N=C/c2cccc([N+](=O)[O-])c2)c2ccccc2n1 | 2% | 3% | -38%
N#Cc1ccc(-c2ccccc2)nc1Sc1ccc(F)cc1 | -11% | -5% | -5%
Cc1ccc(S(=O)(=O)N/N=C/c2cccc3nccnc23)cc1 | -27% | x | 16%
COc1ccc(S(=O)(=O)NCc2ccccn2)cc1Cl | -1% | 0% | -39%
N#CCCN(Cc1ccccc1)S(=O)(=O)c1cccs1 | 18% | x | -2%
CCC(Oc1ccccc1)C(=O)N1CC(C)CC(C)C1 (stereo not drawn) | -5% | -4% | 14%
CC(=O)N[C@@H](Cc1c[nH]c2ccccc12)C(=O)NCc1ccccc1 | -5% | x | -2%
SMILES | Gal4-VP16 FLuc | Luc counter | RORg inh
CCN(CC)CCCNC(=O)Cn1nc([N+](=O)[O-])c(Cl)c1C | 7% | -2% | -14%
CC(C)(C)C(=O)N1CCN(c2ccnc3cc(Cl)ccc23)CC1 | -9% | x | 36%
COc1ccccc1C(C[N+](=O)[O-])c1c[nH]c2ccccc12 (stereo not drawn) | -9% | x | -16%
CC(=O)Nc1c(I)c(C(=O)N[C@H]2[C@@H](O)[C@H](O)[C@H](CO)O[C@@H]2O)c(I)c(N(C)C(C)=O)c1I | 8%[17 µM] | 2%[17.1 µM] | 13%[2.98 µM]
CCOc1ccc(C(=O)NNC2CC(=O)N(Cc3ccc(Cl)cc3)C2=O)cc1OC (stereo not drawn) | 1.3µM* | 1% | 3.2µM*
CC(=O)Nc1ccc(S(=O)(=O)NCC2CCC(C(=O)NCCCN(C)Cc3ccccc3)CC2)cc1 (stereo not drawn) | u | x | 4%
CC(C)c1ccc(/C=C/C(=O)NC2=NCCS2)cc1 | u | 5% | 8.9µM*
O=C(Nc1ccc2oc(-c3cccnc3)nc2c1)c1cc2ccccc2o1 | -8% | 1% | -1%
COC(=O)c1nn(-c2ccc3c(c2)CCN3C(C)=O)cc1O | 8.9µM* | 11µM* | 7.1µM*
